In PubChem BioAssay (Tox21) one finds Potency data, which are given here for 32 compounds.

Several values for one entry are separate records, joined by “and”; a condition that tells them apart may be missing. Equal entries are not always repeated. Results filed as inconclusive are left out. Where a call stands in place of a potency, no number is given. More than one record can exist for a structure, and the calls need not agree. Activity calls are given as the source filed them. Calls follow the shape of the dose curve; as a rule, active = well fitted activation curve with a large enough effect in the repeat runs; inconclusive = weak or mixed curves; inactive = flat fitted curve, though single readings scatter.

The first test is described as follows: A CellTox Green Cytotoxicity Assay to monitor cytotoxicity in HEK293 cells - 32 hour (AID 1224881). Also: nearly all actives have a fitted effect of over 40% in size. Also: potency is read from the fitted curve at half-maximal effect. The note with it: CellTox Green fluorescence; series mostly up to 76.8 µM. Put shortly:
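Dead-cell fluorescence measured kinetically: asymmetric cyanine dye, HEK293, 600 cells/well, 5 h settle, 23 nL cpd/DMSO, 37 C, reads 0–40 h every 8 h.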
Take `O=C(O)CCl`: the Potency result is “inactive”.

On to `C=CCOC(Cn1ccnc1)c1ccc(Cl)cc1Cl` (stereo unspecified), for which the Potency was 55.1 µM (active) and inactive.

Consider `CC(=O)O`, for which the Potency result was “inactive”.

In the case of `CCC[N+]1(C)CCCC1`, the Potency entry was “inactive”.

`CCCCCC[n+]1ccccc1`: the Potency entry was “inactive”.

As to `CCCC[N+]1(C)CCCCC1`, the Potency entry was “inactive”.

Regarding `COCC(=O)N(c1c(C)cccc1C)C(C)C(=O)OC` (stereo unspecified), the Potency entry was “inactive”.

Consider `Nc1ccccc1`, for which the Potency result was “inactive”.

With `O=S(=O)(O)O`, the Potency result was “inactive”.

Take `C1CCC(NC2CCCCC2)CC1`: the Potency result was “inactive”.

For the compound `CCCn1cc[n+](C)c1`, the Potency result is “inactive”.

In the case of `O=C(O)C(Cl)(Cl)Cl`, the Potency result was “inactive”.

As to `COP(=O)(OC)C(O)C(Cl)(Cl)Cl` (stereo unspecified), the Potency result was “inactive”.

`CN(C)[C@@H]1C(=O)C(C(N)=O)=C(O)[C@@]2(O)C(=O)C3=C(O)c4c(O)cccc4[C@@](C)(O)[C@H]3[C@H](O)[C@@H]12`: the Potency entry is “inactive”.

For the compound `O=C(O)C(Cl)Cl`, the Potency result was “inactive”.

For the compound `CCOP(=S)(OCC)Oc1ccc2c(C)c(Cl)c(=O)oc2c1`, the Potency entry was “inactive”.

With `CC[n+]1ccccc1`, the Potency result was “inactive”.

With `COP(=O)(OC)OC=C(Cl)Cl`, the Potency result was “inactive”.

Turning to `CCCCn1cc[n+](C)c1C`, the Potency entry is “inactive”.

As to `CC(=O)[O][Hg][c]1ccccc1`, the Potency was 611 nM (active) and 977 nM (active) and 213 nM (active).

For the compound `CCCCCCCCCCn1cc[n+](C)c1`, the Potency result is “inactive”.

`O=C(O)COc1ccc(Cl)cc1Cl`: the Potency result was “inactive”.

As for `CC[N+](CC)(CC)CC`, the Potency entry is “inactive”.

With `CCCCn1cc[n+](C)c1`, the Potency result was “inactive”.

As for `C[C@]12CCC(=O)C=C1CC[C@@H]1[C@@H]2CC[C@]2(C)C(=O)CC[C@@H]12`, the Potency entry is “inactive”.

Consider `Cc1cc(Cl)ccc1OCC(=O)O`, for which the Potency result was “inactive”.

Take `O=c1[nH]c(=O)n(Cl)c(=O)n1Cl`: the Potency entry is “inactive”.

As for `CCn1cc[n+](C)c1C`, the Potency entry is “inactive”.

`O=P1(N(CCCl)CCCl)NCCCO1` (stereo unspecified): the Potency result is “inactive”.

For the compound `OCCOc1ccccc1`, the Potency result was “inactive”.

`CCNc1nc(Cl)nc(NCC)n1`: the Potency entry is “inactive”.

With `CC(Cl)(Cl)C(=O)O`, the Potency result is “inactive”.

The nature of another test: A CellTox Green Cytotoxicity Assay to monitor cytotoxicity in HepG2 cells - 0 hour (AID 1224882). Also: nearly all actives have a fitted effect of over 35% in size. Particulars: CellTox Green fluorescence; series mostly up to 76.8 µM. The essentials: (§1)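 First, HepG2 cells (600/well) mixed with reagent were plated; second, after 5 h at 37 C they received compounds via pintool; third, fluorescence was measured at 0 h through 40 h at 8 h intervals.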
For `O=C(O)CCl`, the Potency result is “inactive”.

`C=CCOC(Cn1ccnc1)c1ccc(Cl)cc1Cl` (stereo unspecified): the Potency result was “inactive”.

On to `CC(=O)O`, for which the Potency result was “inactive”.

As to `CCC[N+]1(C)CCCC1`, the Potency entry was “inactive”.

On to `CCCCCC[n+]1ccccc1`, for which the Potency result was “inactive”.

Turning to `CCCC[N+]1(C)CCCCC1`, the Potency entry is “inactive”.

Turning to `COCC(=O)N(c1c(C)cccc1C)C(C)C(=O)OC` (stereo unspecified), the Potency result was “inactive”.

Turning to `Nc1ccccc1`, the Potency result was “inactive”.

As for `O=S(=O)(O)O`, the Potency result is “inactive”.

For the compound `C1CCC(NC2CCCCC2)CC1`, the Potency result is “inactive”.

Take `CCCn1cc[n+](C)c1`: the Potency entry was “inactive”.

For `O=C(O)C(Cl)(Cl)Cl`, the Potency result was “inactive”.

In the case of `COP(=O)(OC)C(O)C(Cl)(Cl)Cl` (stereo unspecified), the Potency result is “inactive”.

Consider `CN(C)[C@@H]1C(=O)C(C(N)=O)=C(O)[C@@]2(O)C(=O)C3=C(O)c4c(O)cccc4[C@@](C)(O)[C@H]3[C@H](O)[C@@H]12`, for which the Potency result is “inactive”.

Turning to `O=C(O)C(Cl)Cl`, the Potency result is “inactive”.

With `CCOP(=S)(OCC)Oc1ccc2c(C)c(Cl)c(=O)oc2c1`, the Potency entry was “inactive”.

As for `CC[n+]1ccccc1`, the Potency result was “inactive”.

Turning to `COP(=O)(OC)OC=C(Cl)Cl`, the Potency result is “inactive”.

As to `CCCCn1cc[n+](C)c1C`, the Potency result is “inactive”.

For the compound `CC(=O)[O][Hg][c]1ccccc1`, the Potency result is “inactive”.

As for `CCCCCCCCCCn1cc[n+](C)c1`, the Potency result was “inactive”.

Turning to `O=C(O)COc1ccc(Cl)cc1Cl`, the Potency result is “inactive”.

On to `CC[N+](CC)(CC)CC`, for which the Potency entry is “inactive”.

As for `CCCCn1cc[n+](C)c1`, the Potency entry was “inactive”.

For the compound `C[C@]12CCC(=O)C=C1CC[C@@H]1[C@@H]2CC[C@]2(C)C(=O)CC[C@@H]12`, the Potency entry was “inactive”.

Regarding `Cc1cc(Cl)ccc1OCC(=O)O`, the Potency result is “inactive”.

Consider `O=c1[nH]c(=O)n(Cl)c(=O)n1Cl`, for which the Potency entry was “inactive”.

On to `CCn1cc[n+](C)c1C`, for which the Potency entry was “inactive”.

As to `O=P1(N(CCCl)CCCl)NCCCO1` (stereo unspecified), the Potency result was “inactive”.

On to `OCCOc1ccccc1`, for which the Potency entry was “inactive”.

As for `CCNc1nc(Cl)nc(NCC)n1`, the Potency result is “inactive”.

`CC(Cl)(Cl)C(=O)O`: the Potency entry is “inactive”.

A short description of the next test: A CellTox Green Cytotoxicity Assay to monitor cytotoxicity in HepG2 cells - 32 hour (AID 1224883). Also: nearly all actives have a fitted effect of over 50% in size. Also: potency is read from the fitted curve at half-maximal effect. The note with it: CellTox Green fluorescence; series mostly up to 76.8 µM. The essentials: as §1
Regarding `O=C(O)CCl`, the Potency entry was “inactive”.

In the case of `C=CCOC(Cn1ccnc1)c1ccc(Cl)cc1Cl` (stereo unspecified), the Potency is 49.1 µM (active) and 54.9 µM (active).

In the case of `CC(=O)O`, the Potency result is “inactive”.

For `CCC[N+]1(C)CCCC1`, the Potency result is “inactive”.

In the case of `CCCCCC[n+]1ccccc1`, the Potency entry was “inactive”.

As to `CCCC[N+]1(C)CCCCC1`, the Potency result is “inactive”.

`COCC(=O)N(c1c(C)cccc1C)C(C)C(=O)OC` (stereo unspecified): the Potency entry is “inactive”.

On to `Nc1ccccc1`, for which the Potency entry was “inactive”.

With `O=S(=O)(O)O`, the Potency result is “inactive”.

As for `C1CCC(NC2CCCCC2)CC1`, the Potency result is “inactive”.

`CCCn1cc[n+](C)c1`: the Potency entry is “inactive”.

For the compound `O=C(O)C(Cl)(Cl)Cl`, the Potency result is “inactive”.

Take `COP(=O)(OC)C(O)C(Cl)(Cl)Cl` (stereo unspecified): the Potency entry was “inactive”.

With `CN(C)[C@@H]1C(=O)C(C(N)=O)=C(O)[C@@]2(O)C(=O)C3=C(O)c4c(O)cccc4[C@@](C)(O)[C@H]3[C@H](O)[C@@H]12`, the Potency result is “inactive”.

For `O=C(O)C(Cl)Cl`, the Potency entry is “inactive”.

Consider `CCOP(=S)(OCC)Oc1ccc2c(C)c(Cl)c(=O)oc2c1`, for which the Potency entry is “inactive”.

Regarding `CC[n+]1ccccc1`, the Potency result is “inactive”.

With `COP(=O)(OC)OC=C(Cl)Cl`, the Potency entry is “inactive”.

As for `CCCCn1cc[n+](C)c1C`, the Potency result was “inactive”.

As for `CC(=O)[O][Hg][c]1ccccc1`, the Potency was 1.53 µM (active) and 1.95 µM (active) and 1.07 µM (active).

For the compound `CCCCCCCCCCn1cc[n+](C)c1`, the Potency is 44.1 µM (active) and 54.9 µM (active).

For `O=C(O)COc1ccc(Cl)cc1Cl`, the Potency entry is “inactive”.

For the compound `CC[N+](CC)(CC)CC`, the Potency entry is “inactive”.

`CCCCn1cc[n+](C)c1`: the Potency result was “inactive”.

Turning to `C[C@]12CCC(=O)C=C1CC[C@@H]1[C@@H]2CC[C@]2(C)C(=O)CC[C@@H]12`, the Potency entry was “inactive”.

For the compound `Cc1cc(Cl)ccc1OCC(=O)O`, the Potency entry is “inactive”.

For `O=c1[nH]c(=O)n(Cl)c(=O)n1Cl`, the Potency entry is “inactive”.

On to `CCn1cc[n+](C)c1C`, for which the Potency entry is “inactive”.

As for `O=P1(N(CCCl)CCCl)NCCCO1` (stereo unspecified), the Potency result was “inactive”.

As to `OCCOc1ccccc1`, the Potency result was “inactive”.

For the compound `CCNc1nc(Cl)nc(NCC)n1`, the Potency result was “inactive”.

For `CC(Cl)(Cl)C(=O)O`, the Potency entry is “inactive”.
